We go through 39 compounds from the supplement of paper PMC8253809.

Where “and” joins values, the source holds several entries; their conditions need not be identical. Identical values can stand only once.

In one experiment the test system is SUDIPGVI (diffuse intrinsic pontine glioma line)
The experiment can be described thus: growth inhibition (% activity, log2 RLU normalised to DMSO / staurosporine); higher = more growth inhibition. The settings on record: 33 µM. In short, it runs like this: (§1)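 Cells (pHGG lines and H9-derived neural stem cells) were plated on Geltrex-coated 384-well plates and exposed to approved drugs at a single final concentration of about 33 μM, in triplicate, for 7 days at 37 °C, 5% CO2. Log2-transformed CellTiter-Glo luminescence was normalised per plate to % activity between solvent and positive control wells, and the growth-inhibition value is the median over replicates.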
Take `Cc1ccc(NC(=O)c2ccc(CN3CCN(C)CC3)cc2)cc1Nc1nc(-c2cccnc2)cs1`: the growth inhibition turned out to be 9.06%.

With `CO[C@H]1C(=O)[C@]2(C)[C@@H](OC)C[C@H]3OC[C@@]3(OC(C)=O)[C@H]2[C@H](OC(=O)c2ccccc2)[C@]2(O)C[C@H](OC(=O)[C@H](O)[C@@H](NC(=O)OC(C)(C)C)c3ccccc3)C(C)=C1C2(C)C`, the growth inhibition was found to be 3.28%.

Consider `C#C[C@]1(O)CC[C@H]2[C@@H]3CCc4cc(O)ccc4[C@H]3CC[C@@]21C`, for which the growth inhibition is 1.36%.

In the case of `CN(C)c1ccc(C(=C2C=CC(=[N+](C)C)C=C2)c2ccc(N(C)C)cc2)cc1`, the growth inhibition turned out to be 50%.

With `CN1CCN(c2c(F)cc3c(=O)c(C(=O)O)cn(CCF)c3c2F)CC1`, the growth inhibition was 2.45%.

Consider `CC(C)(C#N)c1cc(Cn2cncn2)cc(C(C)(C)C#N)c1`, for which the growth inhibition is 2.45%.

Turning to `CNC(=O)c1ccccc1Sc1ccc2c(/C=C/c3ccccn3)n[nH]c2c1`, the growth inhibition amounted to 0.631%.

For the compound `Cc1ccccc1C(=O)Nc1ccc(C(=O)N2CCCC(O)c3cc(Cl)ccc32)c(C)c1` (stereo not drawn), the growth inhibition is 3.58%.

As for `O=C(O)c1cc(=O)c2ccccc2o1`, the growth inhibition worked out at 2.48%.

As for `CC[C@H](C)C(=O)O[C@H]1C[C@H](O)C=C2C=C[C@H](C)[C@H](CC[C@@H](O)C[C@@H](O)CC(=O)O)[C@H]21`, the growth inhibition was -4.73%.

Turning to `Cc1ccccc1C(OCCN(C)C)c1ccccc1` (stereo not drawn), the growth inhibition is 0.905%.

For `CC(C)(Oc1ccc(Cl)cc1)C(=O)O`, the growth inhibition is -0.459%.

With `C#C[C@]1(OC(C)=O)CC[C@H]2[C@@H]3CCC4=C[C@@H](OC(C)=O)CC[C@@H]4[C@H]3CC[C@@]21C`, the growth inhibition was 1.15%.

Regarding `CN1[C@@H]2CC[C@H]1CC(OC(=O)c1c[nH]c3ccccc13)C2` (stereo partly drawn), the growth inhibition was 1.15%.

As to `Cc1ccccc1N1C(=O)c2cc(S(N)(=O)=O)c(Cl)cc2NC1C` (stereo not drawn), the growth inhibition was -1.57%.

As to `Cc1cc(NS(=O)(=O)c2ccc(N)cc2)no1`, the growth inhibition is -3.16%.

Take `COC(=O)C1=C(C)NC(C)=C(C(=O)OC2CCCN(Cc3ccccc3)C2)C1c1cccc([N+](=O)[O-])c1` (stereo not drawn): the growth inhibition is -1.31%.

Regarding `CC(C)/N=c1\cc2n(-c3ccc(Cl)cc3)c3ccccc3nc-2cc1Nc1ccc(Cl)cc1`, the growth inhibition stood at 5.83%.

As for `O=C(OCC(O)CO)c1ccccc1Nc1ccnc2cc(Cl)ccc12` (stereo not drawn), the growth inhibition is 2.77%.

For `O=C(O)CSCC(=O)NC1CCSC1=O` (stereo not drawn), the growth inhibition is 1.47%.

Consider `C=C1CC[C@H](O)C/C1=C/C=C1\CCC[C@]2(C)[C@@H]([C@H](C)/C=C/[C@H](C)C(C)C)CC[C@@H]12`, for which the growth inhibition stood at 4.49%.

As to `COC(=O)Nc1nc2cc([S+]([O-])c3ccccc3)ccc2[nH]1` (stereo not drawn), the growth inhibition is 5.46%.

In the case of `CN(C)[C@@H](CCOc1cccc2ccccc12)c1ccccc1`, the growth inhibition is -2.24%.

For the compound `O=c1c(-c2ccc(O)cc2)coc2cc(O)cc(O)c12`, the growth inhibition came out at 0.172%.

For the compound `O=C1CCc2cc(OCCCCc3nnnn3C3CCCCC3)ccc2N1`, the growth inhibition was found to be 3.43%.

Take `C[C@@](Cc1ccc(O)c(O)c1)(NN)C(=O)O`: the growth inhibition was determined as 2.9%.

In the case of `CCc1ccc(CCOc2ccc(CC3SC(=O)NC3=O)cc2)nc1` (stereo not drawn), the growth inhibition is -1.48% and 2.8%.

Take `CC(C[N+](C)(C)C)OC(N)=O` (stereo not drawn): the growth inhibition was -2.52%.

As for `CN(C)CCOc1ccc(/C(=C(/CCCl)c2ccccc2)c2ccccc2)cc1`, the growth inhibition is 0.578%.

On to `CCNC(=O)CCC/C=C\C[C@@H]1[C@@H](/C=C/[C@@H](O)CCc2ccccc2)[C@H](O)C[C@@H]1O`, for which the growth inhibition was 0.646%.

Consider `CO[C@H]1O[C@@H]2O[C@@]3(C)CC[C@H]4[C@H](C)CC[C@@H]([C@H]1C)[C@@]24OO3`, for which the growth inhibition is 1.25%.

For the compound `N=C(N)NS(=O)(=O)c1ccc(N)cc1`, the growth inhibition worked out at 1.1%.

As for `CNC[C@H](O)c1cccc(O)c1`, the growth inhibition was found to be 0.615%.

On to `CC(C)(C)NCC(O)c1ccc(O)c(CO)c1` (stereo not drawn), for which the growth inhibition is -4.26%.

Regarding `C=C1[C@H](CO)[C@@H](O)C[C@@H]1n1cnc2c(=O)[nH]c(N)nc21`, the growth inhibition is 0.432%.

Turning to `CC(C)(C(=O)O)c1ccc(C(O)CCCN2CCC(C(O)(c3ccccc3)c3ccccc3)CC2)cc1` (stereo not drawn), the growth inhibition amounted to 1.9%.

Regarding `NCCS`, the growth inhibition was -5.68%.

On to `CCCc1nn(C)c2c(=O)[nH]c(-c3cc(S(=O)(=O)N4CCN(C)CC4)ccc3OCC)nc12`, for which the growth inhibition is 0.71%.

For the compound `COC1C(O)CC(=O)OC(C)CC=CC=CC(OC2CCC(N(C)C)C(C)O2)C(C)CC(CC=O)C1OC1OC(C)C(OC2CC(C)(O)C(O)C(C)O2)C(N(C)C)C1O` (stereo not drawn), the growth inhibition came out at 1.86%.

Another experiment relates to SUDIPGXIII (diffuse intrinsic pontine glioma line)
The experiment is described as above. The settings on record: 33 µM. In a few lines: as §1
As for `Cc1ccc(NC(=O)c2ccc(CN3CCN(C)CC3)cc2)cc1Nc1nc(-c2cccnc2)cs1`, the growth inhibition came to 2.08%.

With `CO[C@H]1C(=O)[C@]2(C)[C@@H](OC)C[C@H]3OC[C@@]3(OC(C)=O)[C@H]2[C@H](OC(=O)c2ccccc2)[C@]2(O)C[C@H](OC(=O)[C@H](O)[C@@H](NC(=O)OC(C)(C)C)c3ccccc3)C(C)=C1C2(C)C`, the growth inhibition stood at 2.32%.

As to `C#C[C@]1(O)CC[C@H]2[C@@H]3CCc4cc(O)ccc4[C@H]3CC[C@@]21C`, the growth inhibition stood at 0.6%.

For the compound `CN(C)c1ccc(C(=C2C=CC(=[N+](C)C)C=C2)c2ccc(N(C)C)cc2)cc1`, the growth inhibition was 74.4%.

Consider `CN1CCN(c2c(F)cc3c(=O)c(C(=O)O)cn(CCF)c3c2F)CC1`, for which the growth inhibition is -2.39%.

Take `CC(C)(C#N)c1cc(Cn2cncn2)cc(C(C)(C)C#N)c1`: the growth inhibition was 1.01%.

For `CNC(=O)c1ccccc1Sc1ccc2c(/C=C/c3ccccn3)n[nH]c2c1`, the growth inhibition turned out to be 5.66%.

For `Cc1ccccc1C(=O)Nc1ccc(C(=O)N2CCCC(O)c3cc(Cl)ccc32)c(C)c1` (stereo not drawn), the growth inhibition stood at 0.514%.

For `O=C(O)c1cc(=O)c2ccccc2o1`, the growth inhibition stood at 0.672%.

For the compound `CC[C@H](C)C(=O)O[C@H]1C[C@H](O)C=C2C=C[C@H](C)[C@H](CC[C@@H](O)C[C@@H](O)CC(=O)O)[C@H]21`, the growth inhibition stood at 2.62%.

Turning to `Cc1ccccc1C(OCCN(C)C)c1ccccc1` (stereo not drawn), the growth inhibition stood at 1.58%.

For the compound `CC(C)(Oc1ccc(Cl)cc1)C(=O)O`, the growth inhibition was -0.393%.

Regarding `C#C[C@]1(OC(C)=O)CC[C@H]2[C@@H]3CCC4=C[C@@H](OC(C)=O)CC[C@@H]4[C@H]3CC[C@@]21C`, the growth inhibition is 1.62%.

On to `CN1[C@@H]2CC[C@H]1CC(OC(=O)c1c[nH]c3ccccc13)C2` (stereo partly drawn), for which the growth inhibition worked out at 0.619%.

In the case of `Cc1ccccc1N1C(=O)c2cc(S(N)(=O)=O)c(Cl)cc2NC1C` (stereo not drawn), the growth inhibition was -0.324%.

In the case of `Cc1cc(NS(=O)(=O)c2ccc(N)cc2)no1`, the growth inhibition is -0.124%.

With `COC(=O)C1=C(C)NC(C)=C(C(=O)OC2CCCN(Cc3ccccc3)C2)C1c1cccc([N+](=O)[O-])c1` (stereo not drawn), the growth inhibition worked out at 2.1%.

On to `CC(C)/N=c1\cc2n(-c3ccc(Cl)cc3)c3ccccc3nc-2cc1Nc1ccc(Cl)cc1`, for which the growth inhibition came out at 5.35%.

Turning to `O=C(OCC(O)CO)c1ccccc1Nc1ccnc2cc(Cl)ccc12` (stereo not drawn), the growth inhibition came out at 0.927%.

As for `O=C(O)CSCC(=O)NC1CCSC1=O` (stereo not drawn), the growth inhibition is -6.51%.

As for `C=C1CC[C@H](O)C/C1=C/C=C1\CCC[C@]2(C)[C@@H]([C@H](C)/C=C/[C@H](C)C(C)C)CC[C@@H]12`, the growth inhibition came out at 0.866%.

Consider `COC(=O)Nc1nc2cc([S+]([O-])c3ccccc3)ccc2[nH]1` (stereo not drawn), for which the growth inhibition turned out to be 0.605%.

As for `CN(C)[C@@H](CCOc1cccc2ccccc12)c1ccccc1`, the growth inhibition amounted to 0.415%.

Regarding `O=c1c(-c2ccc(O)cc2)coc2cc(O)cc(O)c12`, the growth inhibition was -2.36%.

Regarding `O=C1CCc2cc(OCCCCc3nnnn3C3CCCCC3)ccc2N1`, the growth inhibition stood at 1.12%.

As for `C[C@@](Cc1ccc(O)c(O)c1)(NN)C(=O)O`, the growth inhibition was found to be 1.25%.

`CCc1ccc(CCOc2ccc(CC3SC(=O)NC3=O)cc2)nc1` (stereo not drawn): the growth inhibition is -2.58% and 1.07%.

For the compound `CC(C[N+](C)(C)C)OC(N)=O` (stereo not drawn), the growth inhibition was 0.126%.

With `CN(C)CCOc1ccc(/C(=C(/CCCl)c2ccccc2)c2ccccc2)cc1`, the growth inhibition was -0.556%.

In the case of `CCNC(=O)CCC/C=C\C[C@@H]1[C@@H](/C=C/[C@@H](O)CCc2ccccc2)[C@H](O)C[C@@H]1O`, the growth inhibition was -0.283%.

Take `CO[C@H]1O[C@@H]2O[C@@]3(C)CC[C@H]4[C@H](C)CC[C@@H]([C@H]1C)[C@@]24OO3`: the growth inhibition was 14.3%.

In the case of `N=C(N)NS(=O)(=O)c1ccc(N)cc1`, the growth inhibition is -0.789%.

As for `CNC[C@H](O)c1cccc(O)c1`, the growth inhibition came to 0.446%.

In the case of `CC(C)(C)NCC(O)c1ccc(O)c(CO)c1` (stereo not drawn), the growth inhibition was found to be 1.25%.

`C=C1[C@H](CO)[C@@H](O)C[C@@H]1n1cnc2c(=O)[nH]c(N)nc21`: the growth inhibition came to 2.42%.

As for `CC(C)(C(=O)O)c1ccc(C(O)CCCN2CCC(C(O)(c3ccccc3)c3ccccc3)CC2)cc1` (stereo not drawn), the growth inhibition is -0.622%.

Consider `NCCS`, for which the growth inhibition worked out at 0.354%.

As to `CCCc1nn(C)c2c(=O)[nH]c(-c3cc(S(=O)(=O)N4CCN(C)CC4)ccc3OCC)nc12`, the growth inhibition is -0.097%.

In the case of `COC1C(O)CC(=O)OC(C)CC=CC=CC(OC2CCC(N(C)C)C(C)O2)C(C)CC(CC=O)C1OC1OC(C)C(OC2CC(C)(O)C(O)C(C)O2)C(N(C)C)C1O` (stereo not drawn), the growth inhibition is 0.183%.
